Source: PubChem BioAssay (National Center for Advancing Translational Sciences (NCATS))
SMN2 splice up = SMN2 splice variant enhancement; HEK293 SMN2-luciferase splicing reporter, luminescence, 30-36 h; Potency, µM (series often up to 46.1 µM), without a hit: at the top dose activity change, positive = activation, hits mostly activators; 2.8% of 210,000 active; note: % of control where 0% means no effect; nearly all actives have a fitted effect of over 55% in size
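HEK293 cells carry an SMN2 […]–luciferase reporter in which exon 7 inclusion puts luciferase in frame. Cells were plated 10-12 h before compound addition, then incubated 30-36 h at 37C. ONE-Glo luminescence was read; sodium butyrate at 4.5 mM final served as control.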
p53 reactivation = mutant p53 re-activation in reporter cells | Potency, µM (highest dose often 92.2 µM), inactives show at the top dose activity change, positive = activation, hits mostly activators | 0.063% of 320,000 active | H1299 p53-A138V BP100-luciferase reporter, luminescence, 24 h; note: % of control where 0% means no effect; nearly all actives have a fitted effect of over 45% in size
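p53-null H1299 cells stably carrying temperature-sensitive p53-A138V and a BP100-luciferase reporter were pinned with compounds (4-point, 1:5 series) and held 24 hrs at 37 deg C. Luminescence was read 10 min after detection reagent.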
FLuc modulator = inhibits or activates purified firefly luciferase, miR-21 counter-screen | purified FLuc, Km substrates, luminescence inhibition | Potency, µM (titrated, usually from 57.5 µM), without a hit: at the highest dose activity change, negative = inhibition, actives largely listed as inhibitors | 6.9% of 360,000 active | AID 588342;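 note: plate controls were vehicle for no effect and reference inhibitor for full effect; nearly all actives have a fitted effect of over 55% in size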
Target sequence (P08659 whole entry, looked up): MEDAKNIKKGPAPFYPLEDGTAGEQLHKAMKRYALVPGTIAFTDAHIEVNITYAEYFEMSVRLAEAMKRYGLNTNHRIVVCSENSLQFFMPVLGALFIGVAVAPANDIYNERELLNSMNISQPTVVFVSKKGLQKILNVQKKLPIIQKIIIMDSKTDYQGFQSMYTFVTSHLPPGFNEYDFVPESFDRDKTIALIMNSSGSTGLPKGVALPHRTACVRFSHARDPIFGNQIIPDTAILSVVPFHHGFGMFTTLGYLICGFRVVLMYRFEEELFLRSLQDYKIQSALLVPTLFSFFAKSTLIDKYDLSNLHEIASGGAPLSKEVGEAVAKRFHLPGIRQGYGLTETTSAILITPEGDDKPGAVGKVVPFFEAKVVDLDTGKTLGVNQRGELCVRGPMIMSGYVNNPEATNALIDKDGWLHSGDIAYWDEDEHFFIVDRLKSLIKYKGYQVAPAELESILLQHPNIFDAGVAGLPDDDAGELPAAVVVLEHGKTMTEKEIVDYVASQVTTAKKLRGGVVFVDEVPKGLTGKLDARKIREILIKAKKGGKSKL
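Biochemical qHTS of compounds, final roughly 60 µM downward over six points, against 10 nM purified firefly luciferase using Km concentrations of substrates (10 uM D-luciferin, 10 uM ATP) in Tris acetate pH 7.5 buffer; luminescence output.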
NPC1 prom act = activators of NPC1 promoter | AID 485313 | Potency, µM (titrated, usually from 9.22 µM), without a hit: at the top dose activation, hits mostly activators | 2.4% of 320,000 active | Huh7 NPC1 promoter luciferase reporter, 24 h; note: % of control where 0% means no effect; nearly all actives have a fitted effect of over 60% in size
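Luciferase expression driven by the NPC1 promoter was measured in stably transfected Huh7 cells after a 24 h compound incubation, using a luciferase reagent and a luminescence read.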
ELG1 genotoxic = genotoxicity induction in ELG1-luciferase HEK293T cells | Potency, µM (titrated, usually from 46 µM), inactives show at the top dose activity change, positive = activation, most hits filed as activators | 1.3% of 330,000 active | HEK293T ELG1-luciferase reporter, luminescence, 16 h; note: % of control where 0% means no effect; nearly all actives have a fitted effect of over 60% in size
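16 hr compound incubation (37 °C, 5% CO2) of HEK293T cells carrying luciferase-tagged ELG1; luciferase then measured by ONE-Glo luminescence after 30 min at RT.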
Rab9 promoter act = Rab9 promoter activation; Huh7 Rab9 promoter-luciferase reporter, luminescence, 24 h; Potency, µM (highest dose often 9.22 µM), without a hit: at the highest dose activation, negative = inhibition, hits mostly activators; 2.8% of 320,000 active; AID 485297; note: % of control where 0% means no effect; nearly all actives have a fitted effect of over 60% in size
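Using Huh7 cells stably transfected with Rab9 promoter–luciferase, compounds were incubated 24 h at 37 °C, 5% CO2; luciferase luminescence was read 10 min after reagent addition.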
Active calls of the source: *; ? = inconclusive; / = no result given; [ ] = dose if it differs, or a comment. In the library only some 7.4% were active in any assay of this set; here they are far more common. Calls come from the whole dose curve; as a rule, active = well fitted curve in the direction sought with a large enough effect; inconclusive = small, poorly fitted or top-dose-only effect, or another doubt; inactive = no such curve, though single readings can be large; an effect the other way counts as inactive or inconclusive. Potency is the fitted concentration of half-maximal effect.

SMILES	SMN2 splice up	p53 reactivation	FLuc modulator	NPC1 prom act	ELG1 genotoxic	Rab9 promoter act
O=C1OC(c2ccc(Br)cc2)=N/C1=C\N1CCCCC1	13µM*	?	?	2.2µM*	15µM*	2.5µM*
O=C(O)c1cccc(N/N=C/c2ccc(-c3ccccc3)cc2)c1	0.2µM*	?	0.076µM*	0.025µM*	0.15µM*	0.028µM*
CN1CC[C@@]2(CCCN(C(=O)c3cccc(F)c3)C2)C1	-1%	/	/	/	/	/
COc1ccc(Nc2nc(NCc3ccco3)nc(N/N=C/c3ccc(O)cc3)n2)cc1	/	?	15µM*	-1%	-7%	1%
CCc1cccc(NC(=O)c2cnc(SC)nc2-c2ccccc2)c1	/	/	-13%	/	/	/
CNC(=S)N1N=C2c3ccccc3CCC2C1c1ccccc1Cl (stereo not given)	/	2%	-4%	-6%	-3%	-6%
CCC(C(=O)NCc1ccccc1Cl)n1nc(C)c2sc3ccccc3c2c1=O (stereo not given)	/	/	-13%	/	/	/
COc1ccccc1NC(=O)c1ccc2c(c1)OCO2	/	?	15µM*	2.5µM*	10µM*	4µM*
CC1=CN2C(=N)/C(=C/c3cn(CCCOc4ccccc4C)c4ccccc34)C(=O)N=C2S1	-48%	?	-8%	?	?	?
Cc1ccc2nc(-c3ccc(N4C(=O)CC(N5CCCC(C)C5)C4=O)cc3)sc2c1 (stereo not given)	17%	/	15µM*	/	/	/
COc1ccc(NC(=O)c2ccc(-c3ccc([N+](=O)[O-])cc3)o2)cc1	-29%	8%	0%	1%	-3%	-6%
Cc1cc2ccccn2c1C(=O)Nc1ccc(Cl)cc1	14%	12%	?	13%	?	?
O=C(O)c1ccc(NC(=O)c2cc(S(=O)(=O)N3CCCCC3)c(Cl)cc2Cl)cc1	-1%	/	-9%	/	/	/
O=C(NCCc1ccccc1)c1ccc2c(c1)nc1n2CCOC1	/	/	5.4µM*	/	/	/
CCOc1ccc(CNS(=O)(=O)c2ccc(-c3coc(C)n3)cc2)cc1OC	/	/	-3%	/	/	/
CN(C(=O)COC(=O)c1cc2ccccc2oc1=O)C1CCCCC1	/	11%	/	/	4%	/
CCc1ccc(CNC(=O)Cn2nc(C)n3c(cc4cc(C)ccc43)c2=O)cc1	1%	/	-1%	/	/	/
COc1ccc(-c2nc(SCC(=O)Nc3cccc(S(N)(=O)=O)c3)n[nH]2)cc1	/	17%	1.7µM*	23%	12%	25%
CCCc1nc2ccccc2n1CC(O)COc1ccc(C(=O)OC)cc1 (stereo not given)	-6%	/	-20%	/	/	/
CCN(Cc1ccccc1)S(=O)(=O)c1cc2[nH]c(=O)c(=O)[nH]c2cc1C	/	2%	-1%	-6%	-1%	0%
Cn1cccc1/C=N/NC(=O)c1cccc(OC(F)(F)C(F)F)c1	24%	?	21µM*	17%	12%	16%
CC(NC(N)=O)C(=O)OCC(=O)c1ccc(-c2ccccc2)cc1 (stereo not given)	26%	-3%	12µM*	10%	7%	18%
CC1CC(C)CN(c2ncnc3c2cnn3-c2ccc(Cl)cc2)C1 (stereo not given)	-81%	?	2.1µM*	2µM*	?	0.71µM*
C/C(=N\Nc1nncc2ccccc12)c1ccc(C(C)(C)C)cc1	/	8%	7.6µM*	?	18%	18%[1.84 µM]
Cc1ccc(-c2cc(C(=O)Nc3ccc(S(=O)(=O)Nc4ncccn4)cc3)c3ccccc3n2)cc1	17%	-13%	6.7µM*	-1%	10%	-6%
SMILES	SMN2 splice up	p53 reactivation	FLuc modulator	NPC1 prom act	ELG1 genotoxic	Rab9 promoter act
NC(N)=NCCC[C@H](NC(=O)[C@@H](N)Cc1ccc(O)cc1)C(=O)O	3%	/	/	/	/	/
COc1ccc(CNC(=O)Cn2nc3c(cc2=O)CCCC3)cc1	/	/	-1%	/	/	/
CCn1cc(S(=O)(=O)c2ccccc2)c(=O)c2cc(F)c(N3CCCC3)cc21	/	/	4%	/	/	/
CC(C)c1ccc(/C=N/NC(=O)c2ccc(-n3cnnn3)cc2)cc1	/	0%	5.4µM*	-1%	-6%	-1%
Cc1ccc(C(=O)NCC(=O)Nc2ccc3c(c2)OCCO3)cc1	/	22%	-5%	-4%	1%	12%
NC(=O)c1ccccc1NC(=O)c1ccc(-c2ccc(Br)cc2)o1	14%	/	/	/	/	/
O=C(O)c1ccccc1C(=O)Nc1ccc(-n2ccc(C(F)(F)F)n2)cc1	/	2%	?	-8%	0%	-6%
CCOC(=O)c1cnc(SCC(=O)c2ccccc2)nc1N	13µM*	24%	2.1µM*	3.2µM*	21µM*	1.6µM*
Nc1c(-c2ccc(Cl)cc2)cnn1-c1ccccc1	/	?	4.8µM*	2.2µM*	6.5µM*	0.89µM*
O=C(NC(=S)Nc1ccc(N2CCOCC2)cc1)c1cccs1	/	9%	24µM*	?	9%	0.79µM*
Cc1nn(CC(=O)N2CCN(S(=O)(=O)c3ccccc3)CC2)c(C)c1[N+](=O)[O-]	/	-9%	/	1%	1%	1%
COc1ccccc1Cn1cc(C(=O)c2ccc(C)cc2)c(=O)c2cc3c(cc21)OCCO3	-3%	/	-13%	/	/	/
Cc1ccc(-c2cc(C(=O)Nc3ccc4c(c3)OCCO4)c3ccccc3n2)cc1	11µM*	?	9.5µM*	16%	9%	19%
Nc1nnc(SCCOc2cccc(Br)c2)s1	-2%	12%	?	13%	9%	14%
O=C(O)c1ccc2c(c1)C(=O)N([C@]1(C(=O)O)CC1c1ccccc1)C2=O (stereo not given in full)	/	/	0%	1%	/	2%
O=C1CCCC(O)=C1C=Nc1cccc(C(F)(F)F)c1	12%	1%	1%	-1%	0%	11%
Cc1ccc(-n2nc3ccc(NC(=O)C(C)C)cc3n2)cc1	2.2µM*	12%	0.95µM*	0.35µM*	1.2µM*	0.35µM*
COc1cc(CNC(=O)C2CCC(=O)N(C3CCCCCC3)C2)cc(OC)c1 (stereo not given)	/	12%	3%	2%	-4%	18%
Cc1ccc(C)c(N2CCN(C(=O)Cn3c(=O)c4cccn4c4ccc(F)cc43)CC2)c1	/	/	3%	/	/	/
O=C(Nc1cccc(OC(=O)c2ccco2)c1)c1ccco1	0%	9%	-6%	2%	13%	-1%
COC(=O)C1=C(c2ccccc2)c2ccccc2S(=O)(=O)N1CC(=O)Nc1ccc(F)c(F)c1	-21%	/	-8%	/	/	/
Cc1ccc2c(COC(=O)c3n[nH]c4ccccc34)cc(=O)oc2c1	/	?	5.4µM*	?	4.6µM*	12%
Cc1ccc(NC(=O)C(=O)NCc2ccco2)cc1	18µM*	/	-17%	/	/	/
